PubChem BioAssay AID504339 (National Center for Advancing Translational Sciences (NCATS), 2011)
“And” between values parts separate entries of the source, which are not always exact repeats. Equal values may be shown once. About 17,000 (4.4%) of roughly 390,000 compounds were called active. Roughly 8% stayed inconclusive and do not appear here. Calls follow the shape of the dose curve; as a rule, active = well fitted inhibition curve with a large enough effect; inconclusive = small, poorly fitted or top-dose-only effect; inactive = no such curve, though single readings can be large or run the other way. Shown is part of a subset that was picked to be rich in actives. A call without a number means that no potency is given here. Some compounds were tested as several samples or in several runs, with calls that do not always agree.

The molecules below were run against Lysine-specific demethylase 4A (Homo sapiens) (UniProt O75164) (assay: qHTS Assay for Inhibitors of JMJD2A-Tudor Domain). Conditions: AlphaScreen JMJD2A-Tudor / H3K4me3 peptide binding; series mostly up to 114 µM.
Also: nearly all actives have a fitted effect of over 50% in size.
Potency is read from the fitted curve at half-maximal effect.

Sequence of Lysine-specific demethylase 4A (Homo sapiens) (O75164 whole entry, looked up, the tested form may be a part): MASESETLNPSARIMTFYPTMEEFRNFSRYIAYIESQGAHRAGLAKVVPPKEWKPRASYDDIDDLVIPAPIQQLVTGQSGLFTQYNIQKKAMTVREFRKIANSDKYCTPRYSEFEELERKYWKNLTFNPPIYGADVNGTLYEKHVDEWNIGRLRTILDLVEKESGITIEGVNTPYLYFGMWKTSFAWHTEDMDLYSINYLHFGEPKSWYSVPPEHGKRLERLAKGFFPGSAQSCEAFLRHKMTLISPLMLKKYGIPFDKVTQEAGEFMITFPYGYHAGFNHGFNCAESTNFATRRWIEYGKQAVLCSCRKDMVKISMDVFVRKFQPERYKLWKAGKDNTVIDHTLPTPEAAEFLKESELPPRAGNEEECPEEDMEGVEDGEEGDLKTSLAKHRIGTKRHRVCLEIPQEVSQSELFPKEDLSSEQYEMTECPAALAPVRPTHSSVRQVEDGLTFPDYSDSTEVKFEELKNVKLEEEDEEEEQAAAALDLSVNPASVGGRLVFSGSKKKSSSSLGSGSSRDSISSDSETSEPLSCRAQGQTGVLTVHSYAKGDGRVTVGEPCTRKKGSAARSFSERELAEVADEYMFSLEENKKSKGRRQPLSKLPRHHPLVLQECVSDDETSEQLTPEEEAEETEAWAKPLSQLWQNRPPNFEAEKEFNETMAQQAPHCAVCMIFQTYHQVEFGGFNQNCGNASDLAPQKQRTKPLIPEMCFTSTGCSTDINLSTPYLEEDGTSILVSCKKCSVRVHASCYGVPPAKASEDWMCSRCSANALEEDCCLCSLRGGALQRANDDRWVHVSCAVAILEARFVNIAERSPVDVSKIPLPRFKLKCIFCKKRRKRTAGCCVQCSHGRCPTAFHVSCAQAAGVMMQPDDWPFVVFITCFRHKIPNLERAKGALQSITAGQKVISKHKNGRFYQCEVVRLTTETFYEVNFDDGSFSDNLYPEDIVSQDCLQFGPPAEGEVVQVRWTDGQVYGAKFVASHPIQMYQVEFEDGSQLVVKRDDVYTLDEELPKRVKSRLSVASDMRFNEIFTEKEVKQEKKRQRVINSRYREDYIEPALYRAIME

Compound	Potency
O=C(COc1ccccc1F)Nc1nc(-c2ccccn2)cs1	79.4 µM (active)
CCCCc1nc2ccccc2c(NC(=O)CN2CCN(C)CC2)c1CCC	0.708 µM (active)
CCc1ccccc1NC(=O)c1ccc(F)c(S(=O)(=O)NC2CCCCCC2)c1	inactive
CN(C)C(=O)c1nc2ccc(Cl)cn2c1CN1CCN(c2ncccn2)CC1	inactive
CCc1c(C)sc(NC(=O)c2ccc(Br)o2)c1C(=O)OC	inactive
COc1cccc2c1cc1c(=O)n(CC(=O)N3CCN(c4ccccc4)CC3)nc(C)n12	inactive
COc1ccc(OCc2ccc(-c3nc(C#N)c(N4CCN(c5ccccc5)CC4)o3)o2)cc1	inactive
COc1cc(OC)c2c(c1)OC(=O)CC2c1cc(OC)c(OC)c(OC)c1 (stereo not drawn)	inactive
CCOC(=O)c1cnc2c(C)cc(Cl)cc2c1NCCc1ccc(OC)c(OC)c1	inactive
COc1ccc(OCC(=O)Nc2nnc(-c3ccco3)s2)cc1	79.4 µM (active)
Cc1oc2ncnc(N3CCOCC3)c2c1C(=O)NCCc1ccccc1	inactive
O=C(c1ccco1)N(Cc1nc2ccccc2c(=O)[nH]1)C1CCCC1	inactive
O=C(c1ccc2c(c1)N(Cc1ccc(Cl)cc1)C(=O)c1ccccc1S2(=O)=O)N1CCCCC1	inactive
CCOc1ccccc1CNC(=O)Nc1cn(CC(C)C)c(=O)c2ccccc12	inactive
CCC(=O)N1CCc2cc(S(=O)(=O)NCCC(=O)Nc3cccc(C)c3C)ccc21	inactive
COc1ccc(N2CC(NS(=O)(=O)c3ccc4ccccc4c3)CC2=O)cc1 (stereo not drawn)	inactive
COCCCNC(=O)c1c(NC(=O)c2cc(=O)c3cc(C)c(C)cc3o2)sc2c1CCCC2	inactive
Cc1ccc(COc2ccc(/C=N/NC(=O)CN3CCCCC3)cc2)cc1	inactive
Cc1ccc(CNC(=O)C2(C(F)(F)F)C/C(=C\CCO)CCCO2)o1 (stereo not drawn)	inactive
C#CC(C)(CC)NC(=O)Cn1nnc(-c2ccc(OCc3c(F)cccc3Cl)cc2)n1 (stereo not drawn)	inactive
Cc1cccc(C(=O)Nc2ccc(-c3nc4ncccc4o3)cc2C)c1	inactive
CCN(CC)c1ccc(NC(=O)CN2C(=O)c3cccnc3Oc3ccc(Cl)cc32)c(C)c1	inactive
CCOc1cc(CNC(=O)c2sc3ncnc(N(C)C4CCCCC4)c3c2C)ccc1OC	inactive
CCN(CC)CCNC(=O)Cn1ncc2c3ccccc3n(Cc3ccccc3C)c2c1=O	inactive
Cc1cc(C)cc(NC(=O)Cc2csc(C)n2)c1	inactive

Compound	Potency
CCCOc1ccc(NC(=O)CC2C(=O)N(c3ccccc3)C(=O)N2Cc2ccco2)cc1 (stereo not drawn)	inactive
CCOC(=O)c1cccc(NC(=O)c2cc(S(=O)(=O)N3CCCC(C)C3)cn2C)c1 (stereo not drawn)	inactive
CC(C)(C)OC(=O)C1=C(CO)CS[C@@H]2[C@H](NC(=O)Cc3ccccc3)C(=O)N12	inactive
CC1(C)N=C(SCc2ccccc2Cl)c2ccccc2N1	inactive
C#CCOCCOCCOCCNc1nc(N2CCN(C(=O)[C@H](C(C)C)n3cc(CCO)nn3)CC2)nc(N2CCN(C(=O)[C@H](C(C)C)n3cc(CCO)nn3)CC2)n1	inactive
Cc1cc(C)c(C=NNc2nc3c([nH]2)c(=O)n(C)c(=O)n3C)c(C)c1	inactive
CCOc1ccccc1NC(=O)c1ccc2c(c1)CCN2S(=O)(=O)c1ccc(C)cc1	inactive
O=C1OC(C(=O)Nc2cccc(Br)c2)Cc2ccccc21 (stereo not drawn)	inactive
COCCCn1c(SCC(=O)Nc2ccccc2)nnc1-c1ccncc1	inactive
CCN(CC)CCCSc1nc2ccccc2s1	28.2 µM (active)
CC(=O)Nc1ccc(N2C(=O)CC(Sc3nccc(C)n3)C2=O)cc1 (stereo not drawn)	inactive
Cc1ccc(-c2nnc(SCc3ccccc3C)o2)cc1	inactive
O=c1c(NCc2cccs2)nccn1-c1ccccc1	inactive
COc1ccc(CNC(=O)CCc2c(C)nn(-c3ccc(N4CCCC4)nn3)c2C)cc1	inactive
Oc1c(CN2CCCC2)cc(COCc2ccccc2)c2cccnc12	25.1 µM (active)
COc1ccc(CCN=C2SCC(=O)N2Cc2ccccc2)cc1OC	inactive
Cc1oc2c(c1C(=O)N1CCOCC1)C(=O)c1ccccc1C2=O	inactive
O=C(c1ccc2c(c1)N(Cc1ccccc1F)C(=O)c1ccccc1S2(=O)=O)N1CCOCC1	inactive
COc1ccc2c(c1OC)C(=O)N(c1ccc(O)cc1)C2	inactive
CCC(C)Nc1oc(-c2ccc(COc3ccc(Cl)cc3)o2)nc1C#N (stereo not drawn)	inactive
CN(C)CCCn1c(=O)n(Cc2ccccc2)c(=O)c2c3c(sc21)CCCCC3	inactive
Cc1cc(=O)n(C)c(=O)n1CCCNc1ccccc1	7.94 µM (active)
COc1ccc(-c2ccc(OC)c(C3C4C=CCC(C)C4C(=O)N3Cc3ccccc3)c2)cc1C (stereo not drawn)	inactive
CCN1CCC2(CC1)N=C(c1ccc(F)cc1)C(=S)N2C(=O)c1ccc(C)cc1	31.6 µM (active)
COc1ccc2c(c1)c(N1CCCC1=O)c(C(=O)Nc1ccccc1C(F)(F)F)n2C	inactive

Compound	Potency
Cc1ccc(NC(=O)CN2C(=O)CC(C)Sc3ccccc32)c(C)c1 (stereo not drawn)	inactive
Cc1ccc(-n2c(-c3ccc(Cl)cc3)n[nH]c2=S)cc1	50.1 µM (active)
Cc1nc([N+](=O)[O-])cn1CC(=O)Nc1ccc2c(c1)OCO2	inactive
CC(OC(=O)CN1C(=O)COc2ccccc21)C(=O)NCc1ccc(F)cc1 (stereo not drawn)	inactive
CN(Cc1ccccc1)C(=O)c1cn(C)c2ccc(S(=O)(=O)N3CCCCC3)cc2c1=O	inactive
CCc1ccc(NC(=O)c2cc3c(=O)n(Cc4cccnc4)ccc3nc2C)cc1	inactive
CCOC(=O)c1ccc(N2C(=O)c3n[nH]c(C)c3C2c2ccc(O)c(OC)c2)cc1 (stereo not drawn)	inactive
Oc1ccccc1/C=N/n1c(-c2cccs2)n[nH]c1=S	22.4 µM (active)
CC(C)OP(=O)(OC(C)C)C(Nc1ccccc1)c1cccc([N+](=O)[O-])c1 (stereo not drawn)	inactive
COc1ccc(Cl)cc1NC(=O)CSc1nc(-c2cccs2)cc(C(F)(F)F)n1	inactive
Cc1ccc(C)c(N2CCN(c3ccc4cc(S(=O)(=O)N5CCC(C)CC5)ccc4n3)CC2)c1	inactive
CCCCCCCCOC1OC(CO)C(O)C(O)C1NC(C)=O (stereo not drawn)	79.4 µM (active)
O=[N+]([O-])c1ccccc1OCCCCN1CCCCC1	inactive
COc1cnc(-c2ccccn2)nc1Oc1ccc(C(C)(C)C)cc1	31.6 µM (active)
Cn1c(=O)c2c(ncn2CC(=O)Nc2cccc(C(F)(F)F)c2)n(C)c1=O	inactive
CCC(=O)N1N=C(c2ccc(OC)cc2)CC1c1cn(-c2ccccc2)nc1-c1cccs1 (stereo not drawn)	inactive
O=C(CNC(=O)COc1ccccc1)NCCc1ccccn1	inactive
O=C(Nc1nc(-c2ccco2)c(-c2ccco2)s1)c1ccco1	50.1 µM (active)
Cc1cc(NC(=O)Nc2ccccc2[N+](=O)[O-])no1	22.4 µM (active)
COc1ccc(C)cc1Nc1n[n+](-c2ccccc2)c(-c2cccc(Cl)c2Cl)s1	inactive
CCOC(=O)C1CCN(c2ccc(C(=O)O)cc2[N+](=O)[O-])CC1	inactive
O=C(Nc1nnc(-c2ccccc2)o1)c1cccc(S(=O)(=O)N2CCOCC2)c1	inactive
COc1ccc(SCc2cc(=O)c3ccc(C)c(C)c3[nH]2)cc1	inactive
Cc1cccc(C)c1Nc1c(-c2ccccc2O)nc2ncccn12	inactive
O=C(COC(=O)c1ccccc1F)Nc1cc(S(=O)(=O)N2CCOCC2)ccc1N1CCCC1	inactive

Compound	Potency
CCOc1ccccc1N(CC)C(=O)c1cc2ccc3cccnc3c2[nH]1	inactive
Cc1c(NC(=O)Nc2ccc(F)c(Cl)c2)c(=O)n(-c2ccccc2)n1C	inactive
CCOc1ccc(NC(=O)Cn2c(=O)n(CCCC(=O)NCc3ccc4c(c3)OCO4)c(=O)c3ccccc32)cc1	inactive
COc1cccc(-n2c(=O)c3c(C)c(C(=O)N(C)C)sc3n(CC(=O)NCCc3ccc(OC)c(OC)c3)c2=O)c1	inactive and 79.4 µM (active)
COc1cc(NS(=O)(=O)c2ccc(NC(=S)NC(=O)c3ccccc3)cc2)nc(OC)n1	inactive
COc1ccc(Cl)cc1NC(=O)CN(C)CC(=O)Nc1ccc2c(c1)OCO2	inactive
O=C(O)C(c1ccccc1)N1C(=O)/C(=C\c2ccc(-c3cccc(Cl)c3)o2)SC1=S (stereo not drawn)	20 µM (active)
CCc1nnc(SCC(=O)Nc2cc(OC)ccc2OC)nc1CC	inactive
CCNC(=O)CC1C(=O)N(c2ccc(F)cc2)C(=O)N1Cc1ccc(C)cc1 (stereo not drawn)	inactive
O=C(Nc1ccccc1)C1CC(=O)n2c(nc3ccccc32)N1 (stereo not drawn)	8.91 µM (active)
CN(C)S(=O)(=O)c1ccc(C(=O)N(Cc2cccnc2)c2nc3c(F)cc(F)cc3s2)cc1	inactive
Cc1cccc(NC(=O)C2CCCN2S(=O)(=O)c2cccc3nsnc23)c1C (stereo not drawn)	inactive
COc1ccc(CCNS(=O)(=O)c2cc(-c3cc(C)no3)ccc2C)cc1OC	inactive
Cc1cc(N2C(=O)C(O)=C(C(=O)c3ccc(C)o3)C2c2ccc(OCc3ccccc3)cc2)no1 (stereo not drawn)	44.7 µM (active)
Cc1ccc(-n2ncc3c(=O)n(Cc4cccc(C(F)(F)F)c4)cnc32)cc1C	inactive
C/C=C/c1ccc(OCC(O)CN2CCCCCCC2)c(OC)c1 (stereo not drawn)	3.16 µM (active)
CCN1CCN(CCCCOc2ccccc2F)CC1	0.794 µM (active)
COc1ccc(Cc2nnc(N/N=C/c3ccccc3O)[nH]c2=O)cc1OC	28.2 µM (active)
Cc1ccc(C)c(NC(=S)NNC(=S)Nc2ccc(C(C)C)cc2)c1	56.2 µM (active)
COc1cc(NC(=O)c2cc(C3CC3)nc3c2c(C)nn3-c2ccccc2)cc(OC)c1	inactive
Cc1nnc(NCc2ccccc2)c2c1nnn2Cc1ccc(F)cc1	inactive
Cc1ccc(Cn2c(CNC(=O)Cc3cccc(C)c3)nc3cccnc32)cc1	inactive
COc1ccc(OC)c(CCNC(=O)CCCn2c(=O)c3cccn3c3cccnc32)c1	inactive
